# Laboratory results: PubChem BioAssay
# A number with no mark means an inactive call. Activity calls are given as the source filed them.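 How the source made its calls: active means mean inhibition over 43.08%, the solvent-only control mean plus 3 SD; inactive means the rest.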
# Target: Nuclear receptor coactivator 3 (Homo sapiens) (UniProt Q9Y6Q9)
# Experiment: NCOA3 GAL4-fusion reporter inhibition – cell-based, luminescence, quadruplicate, confirmation (AID 588792);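 further: 0% = DMSO treated cells and 100% = gossypol at 36 µM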
# Conditions: HEK293 GAL4-SRC3 luciferase reporter, at 3.6 µM, active compounds read high
# Chain of Nuclear receptor coactivator 3 (Homo sapiens) (Q9Y6Q9 whole entry, looked up, the tested form may be a part): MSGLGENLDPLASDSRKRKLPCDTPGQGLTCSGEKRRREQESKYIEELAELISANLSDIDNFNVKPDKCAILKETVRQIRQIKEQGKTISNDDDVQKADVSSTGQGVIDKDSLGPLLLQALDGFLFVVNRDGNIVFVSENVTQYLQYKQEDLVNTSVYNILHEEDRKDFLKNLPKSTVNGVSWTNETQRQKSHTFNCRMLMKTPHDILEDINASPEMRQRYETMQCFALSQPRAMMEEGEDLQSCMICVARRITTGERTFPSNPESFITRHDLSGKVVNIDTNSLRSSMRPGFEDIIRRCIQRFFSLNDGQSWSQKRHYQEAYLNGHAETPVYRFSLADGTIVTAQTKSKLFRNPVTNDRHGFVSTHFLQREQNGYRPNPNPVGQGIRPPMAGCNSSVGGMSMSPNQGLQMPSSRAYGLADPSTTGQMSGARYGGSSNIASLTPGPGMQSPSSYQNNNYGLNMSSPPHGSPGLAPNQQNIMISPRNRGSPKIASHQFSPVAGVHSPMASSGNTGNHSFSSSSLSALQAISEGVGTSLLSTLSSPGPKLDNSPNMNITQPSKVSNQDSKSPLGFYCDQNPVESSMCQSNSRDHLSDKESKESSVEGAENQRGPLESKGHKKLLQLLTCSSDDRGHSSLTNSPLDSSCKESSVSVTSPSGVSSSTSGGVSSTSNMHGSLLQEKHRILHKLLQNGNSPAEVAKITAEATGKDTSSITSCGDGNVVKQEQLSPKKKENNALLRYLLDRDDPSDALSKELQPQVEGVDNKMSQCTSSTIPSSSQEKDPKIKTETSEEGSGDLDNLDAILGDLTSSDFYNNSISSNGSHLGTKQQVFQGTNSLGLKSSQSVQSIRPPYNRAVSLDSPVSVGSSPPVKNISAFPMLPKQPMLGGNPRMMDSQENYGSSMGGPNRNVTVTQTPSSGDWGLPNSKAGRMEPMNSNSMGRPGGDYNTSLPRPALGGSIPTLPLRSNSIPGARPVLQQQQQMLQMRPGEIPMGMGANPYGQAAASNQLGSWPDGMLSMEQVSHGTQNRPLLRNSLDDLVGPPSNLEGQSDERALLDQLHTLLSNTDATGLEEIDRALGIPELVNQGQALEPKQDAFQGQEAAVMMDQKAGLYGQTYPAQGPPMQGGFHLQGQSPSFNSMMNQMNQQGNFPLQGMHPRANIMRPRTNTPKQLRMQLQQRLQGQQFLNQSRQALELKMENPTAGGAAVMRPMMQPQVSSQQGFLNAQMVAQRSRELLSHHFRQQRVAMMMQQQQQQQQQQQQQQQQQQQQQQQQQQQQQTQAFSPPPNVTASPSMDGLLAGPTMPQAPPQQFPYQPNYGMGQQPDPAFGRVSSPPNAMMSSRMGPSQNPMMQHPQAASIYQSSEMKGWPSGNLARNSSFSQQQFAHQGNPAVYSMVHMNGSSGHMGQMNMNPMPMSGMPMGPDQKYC
row,Structure (SMILES),inhibition
1,CSCc1cc(N(C)c2ccccc2)nc(-c2ccccn2)n1,-19.7%
2,N#Cc1c(NCc2ccccc2)ccnc1Cl,27.5%
3,CCOC(=O)c1c(-c2ccccc2)oc2ccc(O)c(CN3CCOCC3)c12,-5.57%
4,CCCCNC1C(CC)C(CCC)C(C#N)(C#N)C1(C#N)C#N (stereo not given),3.79%
5,O=C(CCN1CCN(c2ccccc2)CC1)Nc1ccc(Cl)cc1,3.39%
6,COc1ccc(OC)c(N/C=C/C(=O)c2ccccc2)c1,44.8% (active)
7,Cc1ccc(C(=O)OCC(=O)Nc2sccc2C(N)=O)cc1NC(=O)c1ccco1,18.4%
8,Cc1ccccc1OCc1n(CC(=O)OC2CC(C)CCC2C(C)C)c2ccccc2[n+]1C (stereo not given),13%
9,CCn1cc(C(=O)NCc2ccccn2)c(=O)c2cc(F)c(N3CCN(C)CC3)cc21,-0.49%
10,Cc1ccc(NC2=C/C(=N/S(=O)(=O)c3cccs3)c3ccccc3C2=O)cc1,85% (active)
11,CNC(=O)c1ccc(-c2sc3nc(N4CCOCC4)c4c(c3c2N)CC(C)(C)OC4)o1,3.63%
12,CCc1cccc(CC)c1NC(=O)CSc1nc2ccc(N3C(=O)C4C(C3=O)[C@H]3C=C[C@@H]4C3)cc2s1 (stereo not given in full),1.87%
13,COc1ccc(Cl)cc1NC(=O)CN(C)CC(=O)Nc1c(C)n(C)n(-c2ccccc2)c1=O,14.8%
14,O=C(NNC1=Nc2ccccc2SC1)c1ccc(Cl)cc1,24.6%
15,CCC(C)(CC(=O)O)CC(=O)Nc1cc(C(F)(F)F)cc(C(F)(F)F)c1 (stereo not given),9.02%
